Source: the supplement of paper PMC6763611

Tested on: Plasmodium falciparum NF54
Assay: growth inhibition relative to untreated control; higher = more inhibition
Conditions: 72 h
Method in brief: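 Two media were used: minimal RPMI, and minimal RPMI carrying the chorismate end-products folate, pABA, pHBA, tyrosine, phenylalanine and tryptophan at 2.2 μM, 7.3 μM, 7.3 μM, 111 μM and 90 μM for the first five. In these media, P. falciparum NF54 ring stages (1% hematocrit, 1% parasitemia, 100 μL/well) were exposed in dark 96-well half-area plates to a single 5 μM or 1 μM test-compound dose for 72 h at 37 °C. Growth inhibition was then assessed with SYBR Green against untreated wells, subtracting background from uninfected erythrocytes.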

[1] = 1 µM, MM + chorismate end-products (CM screening medium)
[2] = 5 µM, MM + chorismate end-products (CM screening medium)

| Structure (SMILES) | growth inhibition [1] | growth inhibition (1 µM, minimal medium (MM)) | growth inhibition [2] | growth inhibition (5 µM, minimal medium (MM)) |
| --- | --- | --- | --- | --- |
| c1ccc(-c2cc(N3CCCCC3)c3ccccc3n2)nc1 | 3.57% | < 0% | 37.4% | 26.9% |
| Cc1ccc(Oc2ccc(NC(=O)CNc3ccccc3N3CCCC3=O)cc2)cc1 | 85.2% | 87.4% | 98.3% | 91.8% |
| Nc1nccc2ccc(-c3ccc4nccn4c3)cc12 | > 100% | > 100% | 97.8% | 88.2% |
| Cc1nn2c(=O)c3c([nH]c2c1-c1ccc(Cl)cc1)CCCC3 | < 0% | 22.1% | 7.72% | 16.2% |
| CN1CCN(c2cc(-c3ccc(F)cc3)nc(-c3ccncc3)n2)CC1 | 79.9% | 95.3% | 92.9% | 96.5% |
| CCOc1ccc(OCC(=O)Nc2cc(C)cc(C)c2)cc1 | 24.6% | < 0% | 32.1% | < 0% |
| O=C(C1CCCCC1)N1CC(=O)N2CCc3ccccc3C2C1 (centres undefined) | < 0% | 15.5% | 0.306% | < 0% |
| O=C(Nc1nc(-c2ccccn2)cs1)C1CC1c1ccccc1F (centres undefined) | 16% | < 0% | 54.3% | 26.1% |
| CC(=O)N1CCN(c2ccc(Oc3ccc(Cl)cc3O)cc2)CC1 | 48.6% | 13.5% | < 0% | < 0% |
| N=C(N)c1ccc(-c2cc(-c3ccccc3)on2)cc1 | 2.89% | 5.06% | 86.7% | 71.2% |
| CO[C@@H](C(=O)N1Cc2[nH]nc(NC(=O)c3ccc(N4CCN(C)CC4)cc3)c2C1)c1ccccc1 | 45.1% | 55.3% | 90% | 90.1% |
| CCc1nc2ccc(Cl)cn2c1C(=O)NCc1ccc(N2CCC(c3ccc(OC(F)(F)F)cc3)CC2)cc1 | < 0% | < 0% | 91% | 71.4% |
| CO[C@H]1/C=C\O[C@@]2(C)Oc3c(C)c(O)c4c(O)c(/c(=C/NN5CCN(C)CC5)c(O)c4c3C2=O)=N\C(=O)/C(C)=C\C=C/[C@H](C)[C@H](O)[C@@H](C)[C@@H](O)[C@@H](C)[C@H](OC(C)=O)[C@@H]1C | 35.5% | 38.2% | > 100% | 97.2% |
| CCC(NC(=O)c1ccccc1NC(=O)c1ccc(C)cc1)C(=O)OC (centres undefined) | 97.3% | 96.2% | 97.1% | 91.3% |
| Cc1ncc(-c2ccnc(Nc3ccc(S(C)(=O)=O)cc3)n2)n1C(C)C | 67% | 59.4% | 42.1% | 45.6% |
| COc1cc2ncnc(NC3CCN(Cc4ccccc4)CC3)c2cc1OC | 98.1% | 95.5% | 99.3% | 92.2% |
| CC(C)NCC(=O)Nc1cccc(C(=O)Nc2cccc(C(F)(F)F)c2)c1 | 72.4% | 83.1% | 89.3% | 97.4% |
| FC(F)(F)c1cnc(Sc2nnc(-c3ccncc3)o2)c(Cl)c1 | 53% | 61.3% | 64% | < 0% |
| C[C@H](c1ccc2c(c1)CCCC2)N(C)c1ncc2c(N)nc(N)nc2n1 | 8.99% | 2.84% | 36% | 15.3% |
| CC(C)C(NC(=O)Cc1cccc2ccccc12)C(=O)Nc1cccc(C#N)c1 (centres undefined) | 89.9% | 86.3% | 79.3% | 91% |
| COc1ccc(C(=N)N)cc1-c1cn(-c2ccc(C(=N)N)cc2)nn1 | 65.6% | 53.6% | 47.8% | 39.2% |
| C[C@]1(O)C[C@@H](c2nc(-c3ccc4ccc(-c5ccccc5)nc4c3)c3c(N)nccn32)C1 | 35% | 34.1% | 53.2% | 43.8% |
| c1ccc(Oc2ccc(-c3cc(N4CCNCC4)[nH]n3)cc2)cc1 | 32.1% | 29.2% | 40.3% | 34.4% |
| O=C1COCc2ccc(Br)cc2N1Cc1ccc(C(F)(F)F)cc1 | 56% | 96.7% | > 100% | 85.1% |
| O=C(NC1=NCCS1)c1sc2cc(F)ccc2c1Cl | 25.1% | 4.51% | < 0% | < 0% |
| Cc1cc2nc(NC(=O)C(C)(C)C)nc(Cl)c2n1Cc1ccc(Cl)cc1 | 35.7% | 28.8% | < 0% | < 0% |

| Structure (SMILES) | growth inhibition [1] | growth inhibition (1 µM, minimal medium (MM)) | growth inhibition [2] | growth inhibition (5 µM, minimal medium (MM)) |
| --- | --- | --- | --- | --- |
| CN1CCC(NCc2cccc(-c3ccc(S(=O)(=O)NCc4ccccc4)cc3)c2)CC1 | 96.4% | > 100% | 96% | 94.2% |
| Cc1ccc(-c2cc(C(=O)Nc3cccnc3)c3cc(Br)ccc3n2)cc1 | 92.4% | 95.2% | 98.3% | 86.3% |
| CC1=Nc2ccc(Cl)cc2C(c2ccccc2)N1CCNC(=O)CN(C)C (centres undefined) | 49% | 19% | > 100% | 89.7% |
| c1ccc(Oc2ccc(-c3cc(N4CCOCC4)[nH]n3)cc2)cc1 | > 100% | < 0% | 7.27% | < 0% |
| c1cc(C2=NCCN2)cc(-c2cc(-c3ccc(C4=NCCN4)cc3)no2)c1 | 81.6% | 81.6% | 97.8% | 89.7% |
| CS(=O)(=O)c1ccc(C(=O)N(CC2CCCO2)c2nc3ccccc3s2)cc1[N+](=O)[O-] (centres undefined) | < 0% | 31.2% | 72.3% | 55.5% |
| COc1cc(NC(C)CCCN)c2ncccc2c1 (centres undefined) | 51.1% | 54.5% | 64.3% | 38% |
| O=C(NC1CCCCC1)N1CCN(Cc2ccc3c(c2)OCO3)CC1 | < 0% | < 0% | < 0% | < 0% |
| COc1cccc(-c2cc3c(Nc4cccnc4)nccc3[nH]2)c1 | 91% | 18.4% | 94.2% | 94.8% |
| O=C(c1ccc(F)cc1)N(CCNc1ccccc1)c1ccccc1 | < 0% | < 0% | 58.9% | 4.16% |
| NC(=O)c1cc(-c2ccsc2)ccc1OCCOc1ccccc1 | 18.1% | 9.01% | 4.73% | < 0% |
| c1ccc(-c2[nH]c3ccccc3c2C(c2ccccn2)N2CCCC2)cc1 (centres undefined) | 3.66% | 5.9% | 43.6% | < 0% |
| COc1cncc(-c2cncc(N3CCN(c4ccncc4)CC3)n2)c1 | > 100% | > 100% | 97.4% | 89.1% |
| CC(C)(C)n1nc(Cc2ccc(F)c(Cl)c2)c2c(N)ncnc21 | 5.37% | < 0% | 54.9% | 1.6% |
| COc1ccc(N(CCc2cccc(C)n2)C(C)=O)cc1 | 16.2% | < 0% | < 0% | < 0% |
| Cc1ccc2[nH]c(C3CCCNC3)c(-c3ccncc3)c2c1 (centres undefined) | 97.7% | 97.5% | > 100% | 97.4% |
| O=C(Nc1ccc(C(F)(F)F)c(C(F)(F)F)c1)c1cc(Cl)ccc1O | 93.1% | 95% | > 100% | 92.5% |
| COc1cccc(NC(=O)c2c(NC(=O)c3cccnc3)sc3c2CCC3)c1 | 47.5% | 9.66% | 53.5% | 8.07% |
| CC1=Nc2ccc(Cl)cc2C(O)(c2ccc(C)cc2)N1CCN1CCCCC1 (centres undefined) | 99.9% | > 100% | > 100% | 86.9% |
| CCOc1ccc(-c2nc(NC(=O)CS(=O)(=O)c3ccccc3)sc2C)cc1 | 96.4% | 95.3% | 95.3% | 92.6% |
| CC(=O)N(CCN(C(=O)c1ccc(F)cc1)c1ccccc1)c1ccccc1 | < 0% | < 0% | 20.2% | < 0% |
| Clc1ccc(CN2CCN(C3=NCCN3)CC2)cc1Cl | < 0% | < 0% | 48.8% | 10% |
| Cc1cccc(Cn2ccc(NC(=O)c3ccc4c(c3)OCO4)n2)c1 | 18.2% | 6.8% | 12.8% | 17.9% |
| Cc1cc(OCC(=O)Nc2ccc(C(C)C)cc2)n(C)c(=O)c1C#N | 18.1% | 33% | 18.4% | 21% |
| CCN(CC)S(=O)(=O)c1ccc(Cl)c(C(=O)Nc2ccc3nc(C)sc3c2)c1 | 98.3% | 96.2% | 91.3% | 94.1% |
